Structures are written as SMILES. Out of some 39,000 compounds screened, about 3,300 (8.5%) were called active. The full list was thinned out, with actives kept by preference.

The assay has as its system HepG2. Briefly: cytotoxicity call (relative viability < 0.9). As to conditions: 10 µM.
With `O=C(O)[C@H]1C[C@H](O)CN1Cc1ccccc1`, the cytotoxicity call is “inactive”.
Regarding `CCOc1nc(N2CCOCC2)nc(N2CCOCC2)n1`, the cytotoxicity call was “inactive”.
As to `C[C@H](CO)N1C[C@H](C)[C@H](CN(C)C(=O)Nc2ccc(C(F)(F)F)cc2)Oc2c(NC(=O)Nc3ccccc3)cccc2C1=O`, the cytotoxicity call is “inactive”.
On to `C[C@@H]1CCCCO[C@H](CN(C)Cc2ccc(C(=O)O)cc2)[C@@H](C)CN([C@@H](C)CO)C(=O)c2cc(NC(=O)c3ccccc3)ccc2O1`, for which the cytotoxicity call is “inactive”.
`C[C@@H]1CN([C@H](C)CO)C(=O)c2cc(NC(=O)Nc3cccc4ccccc34)ccc2O[C@@H](C)CCCCO[C@H]1CN(C)C(=O)NC1CCCCC1`: the cytotoxicity call was “active”.
With `COc1ccc(O)c(N)c1`, the cytotoxicity call is “active”.
The entry for `C[C@H]1CCCCO[C@@H](CN(C)C(=O)NC2CCCCC2)[C@@H](C)CN([C@@H](C)CO)C(=O)c2cc(NC(=O)Nc3ccccc3)ccc2O1` is “inactive”; for `C[C@@H]1CN([C@H](C)CO)C(=O)c2cc(NS(=O)(=O)c3cccs3)ccc2O[C@H]1CN(C)Cc1ccc(Oc2ccccc2)cc1` it is “inactive”.
As for `COc1ccc2c3c([nH]c2c1)[C@@H](CO)N(Cc1ccncc1)C[C@]13CCN(CC1)Cc1ccc(cc1)-c1ccccn1`, the cytotoxicity call is “inactive”.
For `C[C@H]1CCCCO[C@H](CN(C)C(=O)Cc2ccccc2)[C@@H](C)CN([C@@H](C)CO)C(=O)c2cc(NC(=O)Nc3ccc4c(c3)OCO4)ccc2O1` the value was “inactive”; for `O=C(C[C@@H]1C[C@@H]2c3cc(NC(=O)Cc4ccncc4)ccc3O[C@@H]2[C@H](CO)O1)NCc1cccc(F)c1`, “inactive”; for `COc1ccc(NC(=O)N(C)C[C@H]2Oc3c(NC(=O)c4ccc(-c5nccs5)cc4)cccc3C(=O)N([C@H](C)CO)C[C@H]2C)cc1`, “inactive”.
As to `C[C@@H]1CCCCO[C@@H](CN(C)C(=O)NC2CCCCC2)[C@@H](C)CN([C@H](C)CO)C(=O)c2cc(NC(=O)Cc3ccccc3)ccc2O1`, the cytotoxicity call was “inactive”.
As to `C[C@H]1CN([C@@H](C)CO)C(=O)c2cc(NS(=O)(=O)c3cccs3)ccc2O[C@H]1CN(C)S(=O)(=O)c1ccccc1`, the cytotoxicity call was “inactive”.
For `COc1cccc(S(=O)(=O)Nc2ccc3c(c2)[C@H]2C[C@H](CC(=O)NC4CCCCC4)O[C@H](CO)[C@H]2O3)c1` the value was “inactive”; for `Cc1ccc(S(=O)(=O)N(C)C[C@@H]2Oc3ccc(NC(=O)NC(C)C)cc3CC(=O)N([C@@H](C)CO)C[C@H]2C)cc1`, “inactive”; for `C[C@@H]1CN([C@H](C)CO)C(=O)c2cc(NS(=O)(=O)c3ccc(F)cc3)ccc2O[C@@H]1CN(C)CC1CC1`, “inactive”.
Turning to `CCOC(=O)c1c(C)cc(O)cc1O`, the cytotoxicity call was “inactive”.
With `O=C(Cc1ccccn1)NCC[C@@H]1CC[C@H](NC(=O)CN2CCOCC2)[C@@H](CO)O1`, the cytotoxicity call was “inactive”.
On to `C[C@H]1CN([C@@H](C)CO)C(=O)Cc2cc(NC(=O)C3CC3)ccc2O[C@@H]1CN(C)S(=O)(=O)c1cccs1`, for which the cytotoxicity call was “inactive”.
The entry for `C[C@@H]1CN([C@@H](C)CO)C(=O)c2cc(NC(=O)Nc3ccccc3)ccc2O[C@H]1CN(C)CC1CCCCC1` is “inactive”; for `NC1(C#Cc2cncc(C(=O)N3CCOCC3)c2)CCCCC1` it is “inactive”.
With `C[C@H]1CN([C@@H](C)CO)C(=O)c2cccc(NC(=O)CCCCCC(=O)Nc3ccccc3N)c2O[C@@H]1CN(C)Cc1ccc(-c2ccccc2)cc1`, the cytotoxicity call was “inactive”.
As to `O=C(O)c1cccnc1Nc1cccc(C(F)(F)F)c1`, the cytotoxicity call was “inactive”.
As for `CCCCc1oc2ccccc2c1C(=O)c1cc(I)c(OCCN(CC)CC)c(I)c1.Cl`, the cytotoxicity call was “active”.
The entry for `O=C(C[C@@H]1C[C@H]2c3cc(NC(=O)Cc4ccncc4)ccc3O[C@H]2[C@@H](CO)O1)NCc1cccc(F)c1` is “inactive”; for `C[C@@H]1CCCCO[C@H](CN(C)Cc2ccccc2)[C@H](C)CN([C@@H](C)CO)C(=O)c2cc(NC(=O)Nc3cccc4ccccc34)ccc2O1` it is “active”; for `COc1ccc(S(=O)(=O)Nc2ccc3c(c2)[C@H]2C[C@H](CC(=O)NCC4CC4)O[C@@H](CO)[C@H]2O3)cc1` it is “inactive”.
As for `C[C@H](CO)N1C[C@H](C)[C@H](CN(C)C(=O)Nc2ccc3c(c2)OCO3)OCCCC[C@H](C)Oc2ccc(NS(=O)(=O)c3ccc(F)cc3)cc2C1=O`, the cytotoxicity call is “inactive”.
As to `C[C@H](CO)N1C[C@H](C)[C@H](CN(C)Cc2ccncc2)Oc2ccc(NC(=O)CCCN(C)C)cc2C1=O`, the cytotoxicity call was “inactive”.
For the molecule `C[C@H]1[C@H]([Si](C)(C)F)[C@@H](CCO)O[C@]12C(=O)N(Cc1cccc(N(C=O)c3ccccc3)c1)c1ccccc12`, the cytotoxicity call was “inactive”.
`C[C@@H]1CN([C@H](C)CO)C(=O)Cc2cc(NC(=O)C3CCCCC3)ccc2O[C@@H]1CN(C)Cc1ccc(Cl)c(Cl)c1`: the cytotoxicity call was “inactive”.
Regarding `C[C@@H]1CN([C@H](C)CO)C(=O)Cc2cc(NC(=O)CCC(F)(F)F)ccc2O[C@H]1CN(C)Cc1ccc(Oc2ccccc2)cc1`, the cytotoxicity call was “active”.
In the case of `CCOP(=O)(CC(=O)O[C@H]1[C@H](OC(=O)Nc2ccccc2-c2ccccc2)[C@H](OC(=O)Nc2ccccc2-c2ccccc2)[C@@H](OC)O[C@@H]1COC(=O)NCCCCCC(=O)NO)OCC`, the cytotoxicity call was “active”.
Take `C[C@@H]1CN([C@H](C)CO)C(=O)Cc2cc(NC(=O)Cc3cn(C)c4ccccc34)ccc2O[C@@H]1CN(C)Cc1ccc(C(=O)Nc2ccccc2N)cc1`: the cytotoxicity call is “inactive”.
On to `C[C@@H]1CN([C@@H](C)CO)C(=O)c2cc(NC(=O)Nc3ccccc3)ccc2O[C@@H]1CN(C)Cc1ccc(C(F)(F)F)cc1`, for which the cytotoxicity call is “active”.
Take `CO[C@@H]1CN(C)C(=O)c2cc(NC(=O)NC(C)C)ccc2OC[C@@H](C)N(Cc2ccc(-c3ccccn3)cc2)C[C@H]1C`: the cytotoxicity call is “inactive”.
Turning to `COc1ccc(NC(=O)Nc2ccc3c(c2)CC(=O)N([C@H](C)CO)C[C@@H](C)[C@@H](CN(C)Cc2ccc(Oc4ccccc4)cc2)O3)cc1`, the cytotoxicity call is “active”.
`CCN(CC)CCOc1ccc(C(=C(Cl)c2ccccc2)c2ccccc2)cc1.O=C(O)CC(O)(CC(=O)O)C(=O)O`: the cytotoxicity call was “active”.
As to `C[C@@H]1CN([C@@H](C)CO)C(=O)Cc2cc(NC(=O)CCC(F)(F)F)ccc2O[C@@H]1CN(C)S(=O)(=O)c1cn(C)cn1`, the cytotoxicity call is “inactive”.
As for `COc1ccc(CN(CCN(C)C)c2ccccn2)cc1.O=C(O)C=CC(=O)O`, the cytotoxicity call was “inactive”.
For `CO[C@H]1CN(C)C(=O)c2cc(NC(=O)CC(F)(F)F)ccc2OC[C@@H](C)N(S(=O)(=O)c2cn(C)cn2)C[C@H]1C` the value was “inactive”; for `C[C@@H]1CCCCO[C@H](CN(C)Cc2ccccc2)[C@@H](C)CN([C@H](C)CO)C(=O)c2cc(NC(=O)Nc3ccc(C(F)(F)F)cc3)ccc2O1`, “active”; for `COc1ccc(CN(C)C[C@@H]2Oc3c(NC(=O)c4ccc(-c5nccs5)cc4)cccc3C(=O)N([C@H](C)CO)C[C@H]2C)cc1`, “active”.
Turning to `C[C@H](CO)N1C[C@H](C)[C@H](CN(C)S(=O)(=O)c2ccc(F)cc2)OCCCC[C@H](C)Oc2ccc(NS(=O)(=O)c3ccc(Cl)cc3)cc2C1=O`, the cytotoxicity call was “inactive”.
As for `C[C@H]1CN([C@@H](C)CO)C(=O)c2cccc(NS(=O)(=O)c3ccc(F)cc3)c2O[C@@H]1CN(C)Cc1ccc(Oc2ccccc2)cc1`, the cytotoxicity call was “inactive”.
With `C[C@H]1CN([C@@H](C)CO)C(=O)Cc2cc(NS(C)(=O)=O)ccc2O[C@@H]1CN(C)Cc1ccc(C(F)(F)F)cc1`, the cytotoxicity call was “inactive”.
For the molecule `C=CCC[C@H](Cc1ccc(F)cc1)C(=O)O[C@H](CNC(=O)[C@@H](CC=C)CC(=O)N(CCO)Cc1ccccc1)c1ccccc1`, the cytotoxicity call was “inactive”.
In the case of `Nc1cc2[nH]cnc2c(O)n1`, the cytotoxicity call is “inactive”.
On to `COc1ccc(NC(=O)Nc2cccc3c2O[C@H](CN(C)S(C)(=O)=O)[C@@H](C)CN([C@H](C)CO)C3=O)cc1`, for which the cytotoxicity call is “inactive”.
Consider `Cc1ccc(S(=O)(=O)N(C)C[C@H]2OCCCC[C@H](C)Oc3ccc(NC(=O)Cc4ccccc4)cc3C(=O)N([C@H](C)CO)C[C@H]2C)cc1`, for which the cytotoxicity call was “inactive”.
Take `C[C@@H]1CCCCO[C@@H](CN(C)C(=O)NC2CCCCC2)[C@H](C)CN([C@H](C)CO)C(=O)c2cc(NC(=O)Nc3ccc4c(c3)OCO4)ccc2O1`: the cytotoxicity call is “inactive”.
With `CC(Cn1cnc2c(N)ncnc21)OCP(=O)(O)O` (centres undefined), the cytotoxicity call is “active”.
On to `CC(C)NC(=O)N(C)C[C@@H]1Oc2ccc(NC(=O)Nc3ccc4c(c3)OCO4)cc2C(=O)N([C@H](C)CO)C[C@@H]1C`, for which the cytotoxicity call is “inactive”.
Turning to `COc1ccc(CC2c3cc(OC)c(OC)cc3CC[N+]2(C)CCC(=O)OCCCCCOC(=O)CC[N+]2(C)CCc3cc(OC)c(OC)cc3C2Cc2ccc(OC)c(OC)c2)cc1OC.O=S(=O)([O-])c1ccccc1.O=S(=O)([O-])c1ccccc1` (centres undefined), the cytotoxicity call is “inactive”.
As for `COCC#Cc1ccc2c(c1)O[C@H](CN(C)Cc1ccccc1F)[C@@H](C)CN([C@H](C)CO)S2(=O)=O`, the cytotoxicity call was “inactive”.
Regarding `C[C@H]1CN([C@@H](C)CO)C(=O)c2cccc(NS(=O)(=O)c3ccccc3)c2O[C@H]1CN(C)S(=O)(=O)c1cn(C)cn1`, the cytotoxicity call was “inactive”.
With `CN1C(=O)[C@@H](O)N(c2ccccc2)C1=O`, the cytotoxicity call is “inactive”.
As for `COc1ccccc1S(=O)(=O)N[C@@H]1C=C[C@@H](CC(=O)N2CCN(C)CC2)O[C@@H]1CO`, the cytotoxicity call was “inactive”.
